This is an account of results in ChEMBL document CHEMBL1961873, “Compounds: GSK PKIS; Assays: Nanosyn kinase panel” (2012).

For experiment [1], the target named is 5'-AMP-activated protein kinase catalytic subunit alpha-2 (Homo sapiens) (UniProt P54646). The following applies: at 1 µM.
The target in experiment [2] is T1, NUAK family SNF1-like kinase 1 (Homo sapiens) (UniProt O60285).
T1 sequence (whole entry): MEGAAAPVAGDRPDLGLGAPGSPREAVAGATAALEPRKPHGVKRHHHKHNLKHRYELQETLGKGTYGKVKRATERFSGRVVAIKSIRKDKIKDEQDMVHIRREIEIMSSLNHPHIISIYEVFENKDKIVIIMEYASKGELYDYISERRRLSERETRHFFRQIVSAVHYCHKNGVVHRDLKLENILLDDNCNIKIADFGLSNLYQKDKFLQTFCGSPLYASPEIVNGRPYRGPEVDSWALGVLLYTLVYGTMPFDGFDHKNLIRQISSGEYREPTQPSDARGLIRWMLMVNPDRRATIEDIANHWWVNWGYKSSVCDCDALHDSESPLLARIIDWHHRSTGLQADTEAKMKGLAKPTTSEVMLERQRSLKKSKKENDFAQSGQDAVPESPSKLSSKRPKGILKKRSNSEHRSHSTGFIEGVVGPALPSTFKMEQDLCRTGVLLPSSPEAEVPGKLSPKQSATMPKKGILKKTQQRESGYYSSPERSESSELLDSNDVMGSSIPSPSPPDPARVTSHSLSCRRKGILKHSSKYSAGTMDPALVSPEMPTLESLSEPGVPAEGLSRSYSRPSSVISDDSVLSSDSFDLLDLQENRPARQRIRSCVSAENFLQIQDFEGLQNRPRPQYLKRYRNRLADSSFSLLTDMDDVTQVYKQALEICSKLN
The following applies: at 0.1 µM.

Experiment [3] concerns the target T1, NUAK family SNF1-like kinase 1 (Homo sapiens). The following applies: at 1 µM.
The target of experiment [4] is T2, Serine/threonine-protein kinase BRSK1 (Homo sapiens) (UniProt Q8TDC3).
T2 sequence (whole entry): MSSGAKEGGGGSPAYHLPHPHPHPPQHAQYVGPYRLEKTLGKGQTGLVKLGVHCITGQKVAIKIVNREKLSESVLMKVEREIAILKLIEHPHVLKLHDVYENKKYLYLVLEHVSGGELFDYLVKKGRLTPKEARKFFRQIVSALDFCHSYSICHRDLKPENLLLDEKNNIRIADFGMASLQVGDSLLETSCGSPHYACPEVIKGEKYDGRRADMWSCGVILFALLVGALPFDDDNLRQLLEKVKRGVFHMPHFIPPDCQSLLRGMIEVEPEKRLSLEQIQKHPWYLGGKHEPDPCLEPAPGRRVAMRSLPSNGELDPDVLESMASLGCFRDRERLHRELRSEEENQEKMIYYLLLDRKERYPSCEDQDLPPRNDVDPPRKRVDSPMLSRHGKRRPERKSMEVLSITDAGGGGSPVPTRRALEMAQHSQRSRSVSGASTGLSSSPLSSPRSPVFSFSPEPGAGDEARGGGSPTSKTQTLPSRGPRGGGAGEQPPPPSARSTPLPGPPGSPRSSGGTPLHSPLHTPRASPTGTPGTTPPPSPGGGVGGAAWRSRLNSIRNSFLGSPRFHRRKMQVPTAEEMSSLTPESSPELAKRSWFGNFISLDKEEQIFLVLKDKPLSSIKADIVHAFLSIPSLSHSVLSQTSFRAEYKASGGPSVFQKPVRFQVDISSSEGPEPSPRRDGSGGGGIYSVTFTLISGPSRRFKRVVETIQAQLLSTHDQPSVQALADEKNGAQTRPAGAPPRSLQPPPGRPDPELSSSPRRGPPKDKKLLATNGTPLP
The conditions noted are these: at 0.1 µM.

Experiment [5] deals with T2, Serine/threonine-protein kinase BRSK1 (Homo sapiens). The conditions noted are these: at 1 µM.
The target in experiment [6] is T3, Serine/threonine-protein kinase BRSK2 (Homo sapiens) (UniProt Q8IWQ3).
T3 sequence (whole entry): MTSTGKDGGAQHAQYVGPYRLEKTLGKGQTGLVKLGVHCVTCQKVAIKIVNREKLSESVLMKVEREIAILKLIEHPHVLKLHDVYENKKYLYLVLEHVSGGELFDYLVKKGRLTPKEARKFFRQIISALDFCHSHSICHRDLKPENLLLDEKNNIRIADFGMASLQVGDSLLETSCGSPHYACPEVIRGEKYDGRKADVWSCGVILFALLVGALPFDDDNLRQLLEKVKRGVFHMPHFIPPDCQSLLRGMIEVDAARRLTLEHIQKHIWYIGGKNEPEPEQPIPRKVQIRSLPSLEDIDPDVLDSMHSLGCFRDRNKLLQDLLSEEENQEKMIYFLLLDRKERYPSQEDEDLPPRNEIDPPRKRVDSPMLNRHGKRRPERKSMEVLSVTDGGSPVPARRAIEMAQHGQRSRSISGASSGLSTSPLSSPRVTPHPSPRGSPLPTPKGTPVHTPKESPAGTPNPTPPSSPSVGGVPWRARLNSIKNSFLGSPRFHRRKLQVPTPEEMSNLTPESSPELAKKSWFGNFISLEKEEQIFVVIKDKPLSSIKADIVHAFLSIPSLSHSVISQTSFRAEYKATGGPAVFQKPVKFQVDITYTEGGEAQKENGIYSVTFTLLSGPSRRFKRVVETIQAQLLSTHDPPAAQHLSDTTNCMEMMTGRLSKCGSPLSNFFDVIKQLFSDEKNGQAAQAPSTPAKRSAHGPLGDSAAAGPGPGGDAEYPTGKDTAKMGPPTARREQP
The conditions noted are these: at 0.1 µM.

Experiment [7] has as its target T3, Serine/threonine-protein kinase BRSK2 (Homo sapiens). The following applies: at 1 µM.
Experiment [8] has as its target Calcium/calmodulin-dependent protein kinase type 1D (Homo sapiens) (UniProt Q8IU85). The following applies: at 0.1 µM.
Experiment [9] shares this target. The following applies: at 1 µM.
Experiment [10] concerns the target Calcium/calmodulin-dependent protein kinase type II subunit alpha (Homo sapiens) (UniProt Q9UQM7). The following applies: at 0.1 µM.
The target is the same in experiment [11]. The following applies: at 1 µM.
Experiment [12] addresses Calcium/calmodulin-dependent protein kinase type II subunit delta (Homo sapiens) (UniProt Q13557). The following applies: at 0.1 µM.
Experiment [13] has the same target. The following applies: at 1 µM.
In experiment [14] the target is T4, Calcium/calmodulin-dependent protein kinase type IV (Homo sapiens) (UniProt Q16566).
T4 sequence (whole entry): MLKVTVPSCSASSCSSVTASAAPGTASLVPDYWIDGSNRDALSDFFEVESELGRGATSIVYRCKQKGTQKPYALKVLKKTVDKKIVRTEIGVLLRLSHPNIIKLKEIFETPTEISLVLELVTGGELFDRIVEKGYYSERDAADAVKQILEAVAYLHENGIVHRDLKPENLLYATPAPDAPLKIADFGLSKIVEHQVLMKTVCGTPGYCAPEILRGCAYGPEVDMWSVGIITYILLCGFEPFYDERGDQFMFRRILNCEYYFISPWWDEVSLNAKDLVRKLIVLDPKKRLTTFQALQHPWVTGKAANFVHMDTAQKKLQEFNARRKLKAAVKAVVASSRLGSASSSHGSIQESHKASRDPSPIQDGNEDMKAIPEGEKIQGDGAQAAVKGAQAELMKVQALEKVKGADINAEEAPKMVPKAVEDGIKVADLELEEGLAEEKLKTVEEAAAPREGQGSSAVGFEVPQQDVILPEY
The following applies: at 0.1 µM.

Experiment [15] has as its target T4, Calcium/calmodulin-dependent protein kinase type IV (Homo sapiens). The conditions noted are these: at 1 µM.
In experiment [16] the target is T5, Serine/threonine-protein kinase Chk1 (Homo sapiens) (UniProt O14757).
T5 sequence (whole entry): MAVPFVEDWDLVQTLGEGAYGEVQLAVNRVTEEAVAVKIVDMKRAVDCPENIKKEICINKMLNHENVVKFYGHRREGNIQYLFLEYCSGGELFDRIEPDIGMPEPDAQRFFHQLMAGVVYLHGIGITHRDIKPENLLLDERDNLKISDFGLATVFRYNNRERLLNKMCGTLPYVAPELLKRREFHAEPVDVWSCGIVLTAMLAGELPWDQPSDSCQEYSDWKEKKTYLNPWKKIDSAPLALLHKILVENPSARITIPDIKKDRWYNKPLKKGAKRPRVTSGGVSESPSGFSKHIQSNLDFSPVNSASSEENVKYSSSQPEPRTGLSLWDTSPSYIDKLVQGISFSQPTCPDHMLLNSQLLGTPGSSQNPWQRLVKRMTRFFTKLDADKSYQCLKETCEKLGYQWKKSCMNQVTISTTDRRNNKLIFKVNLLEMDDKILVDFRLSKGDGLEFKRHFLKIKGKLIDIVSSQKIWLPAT
The following applies: at 0.1 µM.

Experiment [17] deals with T5, Serine/threonine-protein kinase Chk1 (Homo sapiens). The conditions noted are these: at 1 µM.
Experiment [18] concerns the target Serine/threonine-protein kinase Chk2 (Homo sapiens) (UniProt O96017). The following applies: at 0.1 µM.
Experiment [19] has the same target. The following applies: at 1 µM.
Experiment [20] deals with Death-associated protein kinase 1 (Homo sapiens) (UniProt P53355). The conditions noted are these: at 0.1 µM.
Chain of Death-associated protein kinase 1 (Homo sapiens) (P53355 whole entry, looked up): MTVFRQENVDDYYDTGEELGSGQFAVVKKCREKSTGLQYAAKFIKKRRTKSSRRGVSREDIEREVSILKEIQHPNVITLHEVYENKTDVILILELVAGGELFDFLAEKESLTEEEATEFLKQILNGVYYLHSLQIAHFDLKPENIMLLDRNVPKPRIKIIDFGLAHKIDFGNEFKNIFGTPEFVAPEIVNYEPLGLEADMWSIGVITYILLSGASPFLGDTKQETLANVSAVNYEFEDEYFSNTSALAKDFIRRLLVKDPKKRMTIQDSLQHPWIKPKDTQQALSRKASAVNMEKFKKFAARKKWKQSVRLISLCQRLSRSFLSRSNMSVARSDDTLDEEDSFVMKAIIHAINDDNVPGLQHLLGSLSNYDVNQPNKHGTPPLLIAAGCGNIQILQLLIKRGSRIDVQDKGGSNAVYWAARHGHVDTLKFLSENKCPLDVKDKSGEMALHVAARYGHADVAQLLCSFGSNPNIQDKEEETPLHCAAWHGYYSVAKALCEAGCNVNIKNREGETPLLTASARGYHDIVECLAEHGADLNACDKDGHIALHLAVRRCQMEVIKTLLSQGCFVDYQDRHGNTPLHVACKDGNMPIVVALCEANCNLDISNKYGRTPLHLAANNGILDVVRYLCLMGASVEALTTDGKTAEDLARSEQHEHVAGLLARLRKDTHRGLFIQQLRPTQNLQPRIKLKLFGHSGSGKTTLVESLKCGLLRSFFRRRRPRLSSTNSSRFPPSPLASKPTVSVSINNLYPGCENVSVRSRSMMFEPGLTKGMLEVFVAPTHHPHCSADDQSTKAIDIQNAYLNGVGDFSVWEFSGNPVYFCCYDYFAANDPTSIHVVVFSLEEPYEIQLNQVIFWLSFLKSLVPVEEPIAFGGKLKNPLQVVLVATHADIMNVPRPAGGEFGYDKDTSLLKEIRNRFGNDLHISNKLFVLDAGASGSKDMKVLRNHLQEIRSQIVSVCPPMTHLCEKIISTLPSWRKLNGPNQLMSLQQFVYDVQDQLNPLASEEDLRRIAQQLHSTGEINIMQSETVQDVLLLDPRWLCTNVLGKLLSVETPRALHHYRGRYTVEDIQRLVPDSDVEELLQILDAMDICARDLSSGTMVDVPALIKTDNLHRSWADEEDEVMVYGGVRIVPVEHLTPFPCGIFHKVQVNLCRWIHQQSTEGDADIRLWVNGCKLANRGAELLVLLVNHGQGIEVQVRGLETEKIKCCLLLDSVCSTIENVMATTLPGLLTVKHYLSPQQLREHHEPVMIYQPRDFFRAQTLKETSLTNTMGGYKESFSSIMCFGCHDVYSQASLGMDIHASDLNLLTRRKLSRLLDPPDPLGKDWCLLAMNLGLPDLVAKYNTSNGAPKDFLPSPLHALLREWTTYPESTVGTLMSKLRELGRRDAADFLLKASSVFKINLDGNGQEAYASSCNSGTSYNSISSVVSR

In general, inhibition refers to the drop in the measured response relative to a control, in per cent.

Chain of 5'-AMP-activated protein kinase catalytic subunit alpha-2 (Homo sapiens) (P54646 whole entry, looked up): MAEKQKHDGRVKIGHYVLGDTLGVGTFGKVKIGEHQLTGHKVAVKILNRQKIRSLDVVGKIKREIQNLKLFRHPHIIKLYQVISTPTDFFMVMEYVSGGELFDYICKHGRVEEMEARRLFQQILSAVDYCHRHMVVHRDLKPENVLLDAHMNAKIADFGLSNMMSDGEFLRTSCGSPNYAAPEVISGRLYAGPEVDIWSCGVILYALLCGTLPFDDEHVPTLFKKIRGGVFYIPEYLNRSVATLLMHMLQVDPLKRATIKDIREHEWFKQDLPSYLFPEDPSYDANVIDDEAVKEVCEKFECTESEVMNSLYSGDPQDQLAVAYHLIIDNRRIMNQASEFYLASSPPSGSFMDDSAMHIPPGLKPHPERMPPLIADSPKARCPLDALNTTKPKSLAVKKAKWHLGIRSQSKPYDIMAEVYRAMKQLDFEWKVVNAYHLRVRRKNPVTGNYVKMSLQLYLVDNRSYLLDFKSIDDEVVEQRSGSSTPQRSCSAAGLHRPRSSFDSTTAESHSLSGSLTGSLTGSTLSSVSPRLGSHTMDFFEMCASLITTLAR
Chain of Serine/threonine-protein kinase Chk2 (Homo sapiens) (O96017 whole entry): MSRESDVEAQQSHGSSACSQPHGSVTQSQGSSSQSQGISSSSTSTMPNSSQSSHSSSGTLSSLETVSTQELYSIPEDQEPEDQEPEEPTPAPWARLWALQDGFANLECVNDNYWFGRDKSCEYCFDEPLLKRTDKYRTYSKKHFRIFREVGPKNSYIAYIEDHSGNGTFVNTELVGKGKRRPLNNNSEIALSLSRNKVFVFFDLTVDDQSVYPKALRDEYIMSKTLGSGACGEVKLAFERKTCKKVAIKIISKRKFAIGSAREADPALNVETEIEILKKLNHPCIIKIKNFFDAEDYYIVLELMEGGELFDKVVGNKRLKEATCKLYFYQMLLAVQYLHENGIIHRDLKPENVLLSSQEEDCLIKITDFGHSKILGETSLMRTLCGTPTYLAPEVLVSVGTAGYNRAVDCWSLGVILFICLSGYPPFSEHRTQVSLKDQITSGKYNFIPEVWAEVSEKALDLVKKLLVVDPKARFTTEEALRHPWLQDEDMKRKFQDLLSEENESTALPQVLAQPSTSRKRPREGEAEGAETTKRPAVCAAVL
Chain of Calcium/calmodulin-dependent protein kinase type II subunit delta (Homo sapiens) (Q13557 whole entry): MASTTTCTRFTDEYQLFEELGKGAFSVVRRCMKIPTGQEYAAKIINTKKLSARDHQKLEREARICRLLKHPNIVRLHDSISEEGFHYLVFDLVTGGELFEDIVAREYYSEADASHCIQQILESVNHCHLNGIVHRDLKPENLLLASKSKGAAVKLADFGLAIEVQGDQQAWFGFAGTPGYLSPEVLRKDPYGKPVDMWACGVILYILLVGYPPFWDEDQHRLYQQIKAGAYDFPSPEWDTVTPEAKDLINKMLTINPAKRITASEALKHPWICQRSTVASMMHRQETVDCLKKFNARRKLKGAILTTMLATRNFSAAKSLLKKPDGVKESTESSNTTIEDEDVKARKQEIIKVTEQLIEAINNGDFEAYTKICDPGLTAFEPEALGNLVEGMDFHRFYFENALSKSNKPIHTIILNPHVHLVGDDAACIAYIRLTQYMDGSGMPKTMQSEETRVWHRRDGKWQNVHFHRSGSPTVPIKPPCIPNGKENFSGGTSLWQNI
Chain of Calcium/calmodulin-dependent protein kinase type 1D (Homo sapiens) (Q8IU85 whole entry, looked up): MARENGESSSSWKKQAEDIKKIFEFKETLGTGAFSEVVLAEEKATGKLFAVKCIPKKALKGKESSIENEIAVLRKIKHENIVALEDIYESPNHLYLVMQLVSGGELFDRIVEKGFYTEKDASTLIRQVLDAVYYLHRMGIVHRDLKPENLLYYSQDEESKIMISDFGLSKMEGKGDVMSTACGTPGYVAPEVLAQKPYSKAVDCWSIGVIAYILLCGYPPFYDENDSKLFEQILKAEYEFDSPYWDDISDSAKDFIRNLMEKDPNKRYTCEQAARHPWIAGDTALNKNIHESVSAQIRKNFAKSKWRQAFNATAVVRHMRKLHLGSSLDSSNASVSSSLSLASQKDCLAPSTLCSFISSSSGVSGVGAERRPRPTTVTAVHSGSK
Chain of Calcium/calmodulin-dependent protein kinase type II subunit alpha (Homo sapiens) (Q9UQM7 whole entry): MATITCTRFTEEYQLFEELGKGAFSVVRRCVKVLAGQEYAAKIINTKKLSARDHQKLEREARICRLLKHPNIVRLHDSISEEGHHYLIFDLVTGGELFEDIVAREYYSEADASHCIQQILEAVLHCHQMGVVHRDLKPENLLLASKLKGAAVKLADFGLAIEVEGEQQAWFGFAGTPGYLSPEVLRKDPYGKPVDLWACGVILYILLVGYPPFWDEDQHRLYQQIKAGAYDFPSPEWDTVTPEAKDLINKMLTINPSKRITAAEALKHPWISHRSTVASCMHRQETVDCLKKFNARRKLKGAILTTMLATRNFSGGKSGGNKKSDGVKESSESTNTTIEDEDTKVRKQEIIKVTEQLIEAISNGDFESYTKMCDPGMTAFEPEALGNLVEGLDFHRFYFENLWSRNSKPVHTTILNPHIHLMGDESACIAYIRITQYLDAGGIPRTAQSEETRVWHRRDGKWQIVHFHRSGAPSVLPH

`O=C(Nc1ccc(Oc2ccc3[nH]c(NC(=O)c4ccccc4)nc3c2)cc1)Nc1cc(C(F)(F)F)ccc1F`: the inhibition turned out to be 4.55% in [1]; 1.15% in experiment [2]; 3.05% in experiment [3]; 0.18% in experiment [4]; 0.16% in experiment [5]; 1.2% in experiment [6]. Besides, the inhibition is 2.83% in experiment [7]; -0.03% in experiment [8]; 1.95% in experiment [9]; 2.8% in experiment [10]; 2.85% in experiment [11]; 2.01% in experiment [12]. In addition, the inhibition in [13] is 4.57%; in [14] it was -0.56%; in experiment [15], -0.86%; in [16], 4.82%; in experiment [17] it was 5.63%; in [18], 1.47%. Also, the inhibition in experiment [19] came out at 3.89%; in [20], 4.99%.

On to `COc1ccc(-c2ccc3c(NC(=O)C4CC4)n[nH]c3n2)cc1`, for which the inhibition in experiment [1] was 1.68%; in experiment [2], -0.56%; in [3] it was 0.04%; in experiment [4] it was 0.19%; in [5], 4.83%; in experiment [6], 3.16%. Further, the inhibition in experiment [7] is 10.7%; in [8] it was -0.49%; in [9], -0.83%; in experiment [10], 0.49%; in experiment [11] it was 0.75%; in experiment [12], 0.17%. For the same molecule, the inhibition is 1.7% in [13]; -1.51% in [14]; -2.95% in [15]; 2.25% in experiment [16]; 1.88% in experiment [17]; 0.78% in experiment [18]. Moreover, the results for the inhibition in experiment [19] and in experiment [20] were 1.92% and 2.58%, respectively.

As for `CN(C)CCOc1ccc(-c2cc(-c3ccc4c(c3)CCC4=NO)c(-c3ccncc3)o2)cc1`, the inhibition in experiment [1] was 0.01%; in experiment [2] it was 0.84%; in experiment [3] it was -0.24%; in experiment [4], -0.05%; in experiment [5], -0.95%; in experiment [6] it was -0.42%. The inhibition in experiment [7] is 1.46%; in [8], -0.88%; in experiment [9], 1.79%; in experiment [10], -1.08%; in [11], 0.22%; in [12] it was -0.38%. Also, the inhibition in experiment [13] was 2.18%; in experiment [14] it was -0.94%; in experiment [15] it was 1.99%; in experiment [16] it was -2.19%; in experiment [17] it was -2.8%; in experiment [18], -1.13%. The inhibition in [19] was -1.56%; in experiment [20], -1.01%.

Consider `Fc1ccc(-c2ncn(C3CCNCC3)c2-c2ccnc(Oc3ccc4c(c3)OCO4)n2)cc1`, for which the inhibition stood at 4.45% in experiment [1]; 1.79% in [2]; 3.25% in experiment [3]; 0.76% in experiment [4]; 6.01% in experiment [5]; 3.69% in experiment [6]. Besides, the inhibition in experiment [7] was 5.73%; in experiment [8] it was -0.69%; in experiment [9], 0.53%; in experiment [10], 6.35%; in [11] it was 12.6%; in experiment [12], 2.69%. Besides, the inhibition in [13] was 3.08%; in experiment [14] it was 0.19%; in experiment [15], 0.41%; in [16], -3.37%; in experiment [17] it was -1.58%; in experiment [18], -2.12%. Further, the inhibition in experiment [19] was -3.43%; in experiment [20] it was -1.22%.
